Data published in PubChem BioAssay AID492952 (Southern Research Specialized Biocontainment Screening …, 2010).
The campaign covered roughly 2,300 compounds. About 1,500 (65%) were called active. No rule for the calls is given here. The set was probably picked from earlier hits. Some of the results follow. Entries with a potency or affinity are not part of this list.

Assay: replicating M. tuberculosis growth inhibition, dose response, non-replicating M. tuberculosis project, H37Rv (AID 492952);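 also: Mycobacterium tuberculosis grown in culture; growth inhibition read after a week of incubation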
Conditions: series mostly up to 50 µM

Compound	outcome
C=CCN=C1SC(CC)C(=O)N1S(=O)(=O)c1ccc(C)cc1 (centres undefined)	inactive
c1ccc(Cn2c(SCCN3CCOCC3)nnc2-c2cccnc2)cc1	inactive
O=C(O)c1ccc(CN2C(=O)CSC2=S)cc1	inactive
COc1ccc(CN=C2NN=C(c3ccc(Cl)cc3)CS2)cc1	inactive
CN(C)CCN1C(=O)c2oc3ccccc3c(=O)c2C1c1cccc(Br)c1 (centres undefined)	inactive
CC12CC3CC(C)(C1)CC(C(=O)N1CCCC1)(C3)C2	inactive
Cc1ccc(NC(=O)COc2ccccc2)cc1Cl	inactive
Cc1ccc(NC(=O)CNc2ccc(OC(C)C)cc2)cc1	inactive
CNCc1ccccc1Sc1cc(O)ccc1O	inactive
CC1(C)CC(=O)C2=C(C1)OC(N)=C(C#N)C2C#Cc1ccccc1 (centres undefined)	inactive
Cc1ccccc1OCCC(=O)OCC(=O)NNC(=O)c1cccs1	inactive
CCOC(=O)Cc1ccc(NCc2ccc(Cl)cc2)cc1	inactive
CC1=NN(C(=O)COc2ccccc2C)C(O)(c2ccc(Cl)cc2)C1 (centres undefined)	inactive
Cc1ccc2c(c1)C(=O)C(=O)N2CCCOc1ccccc1	inactive
CC1=CC(C)(C)Nc2ccc(OC(=O)CN3C(=O)c4ccccc4C3=O)cc21	inactive
N=c1oc2ccccc2cc1C(=O)Nc1ccccc1	inactive
c1ccc(OCc2nnc3sc(-c4cccs4)nn23)cc1	inactive
O=c1[nH][nH]c(-c2ccccc2O)c1C(C[N+](=O)[O-])c1cccc(Cl)c1 (centres undefined)	inactive
Clc1ccc(OC2CCN(Cc3nc(CC4CC4)no3)CC2)cc1	inactive
CCOc1ccc(OCC(=O)OCc2cc(=O)n3cc(Br)ccc3n2)cc1	inactive
CCOC(=O)Cn1nc(/C=C/c2ccccc2)ccc1=O	inactive
O=C(CNC(=O)c1ccccc1)OC1CCCCC1	inactive
COc1ccc(-c2nnn(Cc3ccccc3)n2)cc1	inactive
O=C1CC(Sc2ncccn2)C(=O)N1c1ccccc1C(F)(F)F (centres undefined)	inactive
